Test results as given in PubChem BioAssay (EPA / NIEHS).
“And” between values parts separate entries of the source, which are not always exact repeats. Equal values may be shown once. Inconclusive results are not listed. The source made the active and inactive calls. Rule for the calls, unless noted: active = hit-call score of the fitted dose curve at least 0.9, where 1 is the maximum; inactive = score below 0.9.

How the values were obtained:
[1] = read-out: E-selectin (Homo sapiens) (UniProt P16581); assay: BSK_SAg_Eselectin: BioMAP Diversity Plus: SAg Assay for Eselectin Biomarker Activity (AID 2283091); settings: primary human HUVEC with PBMC; actives raise or lower the signal
Method in brief: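 Primary human endothelial cells and peripheral blood mononuclear cells were co-cultured and exposed to chemical for 24 hours. E-selectin levels were then quantified by ELISA, with bidirectional curve fitting normalised to DMSO controls.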

[2] = BSK_SAg_PBMCCytotoxicity: PBMC Cytotoxicity Assessment in the BioMAP Diversity Plus: SAg Assay (AID 2283093); settings: primary human HUVEC with PBMC;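 note: PBMC viability measured as Alamar Blue reduction fluorescence at 546/580 nm; fitted both ways against DMSO so a hit may be loss or gain of signal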;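 for AC50: PBMC superantigen activated with SEB plus TSST-1 one hour after compound addition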
Method in brief: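 Compound added to 75,000 PBMC/well for 1 h; SEB and TSST-1 then added at 20 ng/mL final each; 90 h incubation; Alamar Blue 6 h; read 546/580 nm ex/em. Activity fitted bidirectionally relative to DMSO baseline.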

[3] = read-out: Interleukin-8 (IL8), CXCL8 (gene 3576); assay: BSK_SAg_IL8: BioMAP Diversity Plus: SAg Assay for Interleukin-8 (IL8) Biomarker Activity (AID 2283094); settings: primary human HUVEC with PBMC; actives raise or lower the signal
Method in brief: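 ELISA read-out of IL-8 in a primary human vascular co-culture (umbilical vein endothelium plus PBMC), taken 24 h after compound addition. Values derive from bidirectional fits against DMSO negative controls.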

[4] = BSK_SAg_Proliferation: Cell Proliferation Assessment in the BioMAP Diversity Plus: SAg Assay (AID 2283095); settings: primary human HUVEC with PBMC;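 note: relative cell number as total protein by SRB absorbance in sub-confluent culture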
Method in brief: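 Cells (endothelium plus PBMC, human primary) were dosed with chemical, cultured 96 h, fixed in 10% TCA and stained with 0.1% SRB. Absorbance at 560 nm gave relative protein, fitted bidirectionally relative to DMSO.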

[5] = BSK_SAg_SRB: Viability Assessment in the BioMAP Diversity Plus: SAg Assay (AID 2283096); settings: primary human HUVEC with PBMC;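 note: cells read one day after compound addition; hits may be either gain or loss of signal compared with DMSO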
Method in brief: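 Total protein by sulforhodamine B staining, 24 h after dosing, in HUVEC–PBMC co-culture; DMSO-referenced bidirectional fitting.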

[6] = target: human CYP1A1, CYP1A1 (gene 1543) (UniProt P04798); assay: NVS_ADME_hCYP1A1: NovaScreen (NVS) CYP450-related Enzyme Activity (ADME) Assay for human CYP1A1 (AID 2283100; active = hit-call score of the fitted dose curve at least 0.9, where 1 is the maximum)
Chain of human CYP1A1, CYP1A1 (gene 1543) (P04798 whole entry, looked up): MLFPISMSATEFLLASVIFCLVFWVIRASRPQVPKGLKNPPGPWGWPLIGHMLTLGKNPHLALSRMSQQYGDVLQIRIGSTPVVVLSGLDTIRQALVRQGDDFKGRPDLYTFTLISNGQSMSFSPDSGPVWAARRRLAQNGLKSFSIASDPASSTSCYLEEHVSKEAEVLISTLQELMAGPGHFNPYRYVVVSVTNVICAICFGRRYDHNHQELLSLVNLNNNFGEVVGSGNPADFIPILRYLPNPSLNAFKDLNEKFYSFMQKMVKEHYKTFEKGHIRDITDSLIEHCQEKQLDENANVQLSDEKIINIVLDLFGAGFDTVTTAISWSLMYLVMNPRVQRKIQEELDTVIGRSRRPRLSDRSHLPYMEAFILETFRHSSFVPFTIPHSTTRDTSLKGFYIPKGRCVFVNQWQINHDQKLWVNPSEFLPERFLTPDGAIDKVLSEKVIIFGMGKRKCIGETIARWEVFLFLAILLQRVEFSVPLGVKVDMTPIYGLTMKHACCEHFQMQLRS
Method in brief: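 Compounds first went through duplicate single-concentration testing at 10 uM against purified CYP1A1. Those passing a threshold such as 30% inhibition entered singleton dose-response, highest concentration 20 uM. Signal was fluorescence measured after 1 hour.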

[7] = target: human CYP1A2, CYP1A2 (gene 1544) (UniProt P05177); assay: NVS_ADME_hCYP1A2: NovaScreen (NVS) CYP450-related Enzyme Activity (ADME) Assay for human CYP1A2 (AID 2283102; active = hit-call score of the fitted dose curve at least 0.9, where 1 is the maximum;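 for AC50: fluorescence from turnover of a fluorogenic substrate by recombinant insect-cell CYP1A2; potency for inhibition since loss of fluorescence marks reduced CYP1A2 activity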)
Chain of human CYP1A2, CYP1A2 (gene 1544) (P05177 whole entry, looked up): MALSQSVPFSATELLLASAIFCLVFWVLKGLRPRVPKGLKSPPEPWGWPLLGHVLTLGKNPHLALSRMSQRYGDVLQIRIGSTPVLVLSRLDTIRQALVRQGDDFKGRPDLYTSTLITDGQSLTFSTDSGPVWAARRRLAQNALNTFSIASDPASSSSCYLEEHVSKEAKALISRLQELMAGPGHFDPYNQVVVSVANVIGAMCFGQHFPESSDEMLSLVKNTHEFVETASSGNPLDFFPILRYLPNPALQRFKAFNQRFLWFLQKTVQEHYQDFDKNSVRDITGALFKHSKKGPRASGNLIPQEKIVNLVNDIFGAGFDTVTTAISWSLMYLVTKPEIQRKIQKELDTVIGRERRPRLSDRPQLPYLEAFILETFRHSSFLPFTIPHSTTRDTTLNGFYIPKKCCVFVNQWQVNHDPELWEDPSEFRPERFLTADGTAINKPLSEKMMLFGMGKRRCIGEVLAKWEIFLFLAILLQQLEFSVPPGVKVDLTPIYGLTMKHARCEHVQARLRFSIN
Method in brief: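 Compounds were tested at 10 uM in duplicate against recombinant CYP1A2 produced in insect cells. Enzyme activity was measured by fluorescence 0.5 h after dosing, with loss of signal versus acetonitrile control. Active compounds were re-tested in concentration series.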

[8] = target: Cytochrome P450 2C18 (Homo sapiens) (UniProt P33260); assay: NVS_ADME_hCYP2C18: NovaScreen (NVS) CYP450-related Enzyme Activity (ADME) Assay for human CYP2C18 (AID 2283103)
Chain of Cytochrome P450 2C18 (Homo sapiens) (P33260 whole entry, looked up): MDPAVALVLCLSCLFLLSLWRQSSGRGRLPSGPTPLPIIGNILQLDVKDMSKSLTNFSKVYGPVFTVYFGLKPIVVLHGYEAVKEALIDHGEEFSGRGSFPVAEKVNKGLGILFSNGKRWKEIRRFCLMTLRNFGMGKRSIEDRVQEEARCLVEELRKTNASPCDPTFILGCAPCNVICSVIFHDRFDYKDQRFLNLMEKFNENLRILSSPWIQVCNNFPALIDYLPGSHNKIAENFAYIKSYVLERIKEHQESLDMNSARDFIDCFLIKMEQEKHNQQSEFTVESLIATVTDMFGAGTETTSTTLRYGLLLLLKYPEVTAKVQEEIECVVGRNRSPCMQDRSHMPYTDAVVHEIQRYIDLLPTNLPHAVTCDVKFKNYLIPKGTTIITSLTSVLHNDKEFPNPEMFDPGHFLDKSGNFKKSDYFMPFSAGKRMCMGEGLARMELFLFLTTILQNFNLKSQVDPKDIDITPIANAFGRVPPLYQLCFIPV
Method in brief: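 Cell-free recombinant human CYP2C18 with fluorogenic substrate; fluorescence intensity read 0.5 h after dosing. Single-point screen at 10 uM in duplicate, then concentration-response up to 20 uM; loss of signal fitted against acetonitrile baseline.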

[9] = target: Cytochrome P450 2C19 (Homo sapiens) (UniProt P33261); assay: NVS_ADME_hCYP2C19: NovaScreen (NVS) CYP450-related Enzyme Activity (ADME) Assay for human CYP2C19 (AID 2283113; active = hit-call score of the fitted dose curve at least 0.9, where 1 is the maximum;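 note: potency for inhibition seen as loss of fluorescent signal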)
Method in brief: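 Chemicals first screened in duplicate at 10 uM against recombinant human enzyme produced in insect cells; confirmed actives then run as concentration series. Fluorogenic substrate turnover read by fluorescence after 1 h, normalised to acetonitrile.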

[10] = target: rat CYP1A2, Cyp1a2 (gene 24297) (UniProt P04799); assay: NVS_ADME_rCYP1A2: NovaScreen (NVS) CYP450-related Enzyme Activity (ADME) Assay for rat CYP1A2 (AID 2283115; active = hit-call score of the fitted dose curve at least 0.9, where 1 is the maximum)
Method in brief: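 Cell-free recombinant rat enzyme with fluorogenic substrate, read by fluorescence intensity 1 hour after dosing. Loss of signal versus acetonitrile negative control; primary screen at 10 uM in duplicate, actives followed in concentration series.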

[11] = target: human CYP19A1, CYP19A1 (gene 1588) (UniProt P11511); assay: NVS_ADME_hCYP19A1: NovaScreen (NVS) CYP450-related Enzyme Activity (ADME) Assay for human CYP19A1 (AID 2283098; active = hit-call score of the fitted dose curve at least 0.9, where 1 is the maximum;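 for AC50: potency for inhibitors seen as loss of fluorescent enzyme signal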)
Chain of human CYP19A1, CYP19A1 (gene 1588) (P11511 whole entry, looked up): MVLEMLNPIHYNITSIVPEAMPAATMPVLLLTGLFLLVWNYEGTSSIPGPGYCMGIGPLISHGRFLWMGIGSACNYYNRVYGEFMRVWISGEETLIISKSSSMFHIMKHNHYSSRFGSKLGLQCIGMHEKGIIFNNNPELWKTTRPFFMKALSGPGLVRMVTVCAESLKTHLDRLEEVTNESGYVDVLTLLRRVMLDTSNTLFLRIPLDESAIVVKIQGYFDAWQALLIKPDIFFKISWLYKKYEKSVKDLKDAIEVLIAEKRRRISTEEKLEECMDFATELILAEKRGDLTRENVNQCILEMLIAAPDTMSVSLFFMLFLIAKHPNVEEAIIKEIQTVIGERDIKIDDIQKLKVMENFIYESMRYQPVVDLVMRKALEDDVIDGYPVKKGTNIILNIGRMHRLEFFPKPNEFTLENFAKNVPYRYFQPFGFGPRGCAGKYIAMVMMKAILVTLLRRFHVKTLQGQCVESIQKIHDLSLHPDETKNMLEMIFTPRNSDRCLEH
Method in brief: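 Biochem, cell-free; recombinant enzyme + specific substrate; fluorescence intensity at 0.5 h post-dose; 10 uM duplicate primary, conc. series for actives; acetonitrile = negative control/baseline; positive and negative controls on every plate.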

[12] = target: human CYP2A6, CYP2A6 (gene 1548) (UniProt P11509); assay: NVS_ADME_hCYP2A6: NovaScreen (NVS) CYP450-related Enzyme Activity (ADME) Assay for human CYP2A6 (AID 2283099; active = hit-call score of the fitted dose curve at least 0.9, where 1 is the maximum)
Method in brief: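 Recombinant human CYP2A6 from insect cells was incubated with chemical for 0.5 h and activity read by fluorescence. Single-concentration duplicates at 10 uM preceded concentration-response testing to 20 uM, with activity referenced to acetonitrile.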

[13] = target: human CYP2B6, CYP2B6 (gene 1555) (UniProt P20813); assay: NVS_ADME_hCYP2B6: NovaScreen (NVS) CYP450-related Enzyme Activity (ADME) Assay for human CYP2B6 (AID 2283101; active = hit-call score of the fitted dose curve at least 0.9, where 1 is the maximum)
Method in brief: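 Recombinant protein, specific fluorescent substrate, read at 1 h post-dosing. Primary: single 10 uM, duplicate; follow-up: concentration series. Activity = signal loss vs acetonitrile baseline, with positive and negative controls on every plate.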

[14] = target: human CYP2J2, CYP2J2 (gene 1573) (UniProt P51589); assay: NVS_ADME_hCYP2J2: NovaScreen (NVS) CYP450-related Enzyme Activity (ADME) Assay for human CYP2J2 (AID 2283106; active = hit-call score of the fitted dose curve at least 0.9, where 1 is the maximum)
Chain of human CYP2J2, CYP2J2 (gene 1573) (P51589 whole entry, looked up): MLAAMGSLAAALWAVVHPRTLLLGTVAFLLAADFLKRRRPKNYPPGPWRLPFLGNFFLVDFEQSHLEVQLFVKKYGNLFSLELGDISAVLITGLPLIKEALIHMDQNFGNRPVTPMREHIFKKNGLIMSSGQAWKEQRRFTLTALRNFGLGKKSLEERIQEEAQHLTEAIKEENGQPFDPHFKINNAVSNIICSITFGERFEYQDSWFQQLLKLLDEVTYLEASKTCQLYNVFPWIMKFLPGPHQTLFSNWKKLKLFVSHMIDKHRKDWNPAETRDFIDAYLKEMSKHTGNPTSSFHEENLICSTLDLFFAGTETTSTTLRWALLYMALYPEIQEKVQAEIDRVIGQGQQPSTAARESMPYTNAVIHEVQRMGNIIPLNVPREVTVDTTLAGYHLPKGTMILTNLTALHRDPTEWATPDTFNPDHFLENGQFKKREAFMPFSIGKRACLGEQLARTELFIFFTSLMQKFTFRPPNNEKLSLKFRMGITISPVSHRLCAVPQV
Method in brief: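 Cell-free assay of recombinant CYP2J2 with a fluorogenic substrate, read 1 h after dosing; loss of signal versus acetonitrile. Primary screen at 10 uM in duplicate, then concentration-response up to 20 uM for chemicals passing threshold (e.g., 30% inhibition).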

[15] = target: human CYP2D6, CYP2D6 (gene 1565) (UniProt P10635); assay: NVS_ADME_hCYP2D6: NovaScreen (NVS) CYP450-related Enzyme Activity (ADME) Assay for human CYP2D6 (AID 2283107; active = hit-call score of the fitted dose curve at least 0.9, where 1 is the maximum)
Chain of human CYP2D6, CYP2D6 (gene 1565) (P10635 whole entry, looked up): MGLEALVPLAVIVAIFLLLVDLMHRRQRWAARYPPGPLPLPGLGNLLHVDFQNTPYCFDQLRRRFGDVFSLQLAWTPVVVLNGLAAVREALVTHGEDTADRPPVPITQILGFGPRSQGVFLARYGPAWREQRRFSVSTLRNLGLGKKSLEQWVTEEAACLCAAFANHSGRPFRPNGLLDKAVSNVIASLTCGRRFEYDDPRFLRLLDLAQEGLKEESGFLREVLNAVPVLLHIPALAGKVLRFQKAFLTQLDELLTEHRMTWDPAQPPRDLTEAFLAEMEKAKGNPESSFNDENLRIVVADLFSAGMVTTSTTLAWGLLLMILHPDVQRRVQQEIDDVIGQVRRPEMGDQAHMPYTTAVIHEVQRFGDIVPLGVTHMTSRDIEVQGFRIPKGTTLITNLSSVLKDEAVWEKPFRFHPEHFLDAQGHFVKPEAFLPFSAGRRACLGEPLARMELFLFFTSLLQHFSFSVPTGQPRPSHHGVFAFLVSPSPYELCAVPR
Method in brief: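 Compounds were first tested in duplicate at 10 uM against recombinant enzyme produced in insect cells, with substrate turnover measured by fluorescence after 1 hour. Decreased signal, referenced to acetonitrile vehicle, was taken as reduced enzyme activity. Active chemicals went on to concentration-response testing.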

[16] = target: human CYP2C9, CYP2C9 (gene 1559) (UniProt P11712); assay: NVS_ADME_hCYP2C9: NovaScreen (NVS) CYP450-related Enzyme Activity (ADME) Assay for human CYP2C9 (AID 2283108; active = hit-call score of the fitted dose curve at least 0.9, where 1 is the maximum)
Chain of human CYP2C9, CYP2C9 (gene 1559) (P11712 whole entry, looked up): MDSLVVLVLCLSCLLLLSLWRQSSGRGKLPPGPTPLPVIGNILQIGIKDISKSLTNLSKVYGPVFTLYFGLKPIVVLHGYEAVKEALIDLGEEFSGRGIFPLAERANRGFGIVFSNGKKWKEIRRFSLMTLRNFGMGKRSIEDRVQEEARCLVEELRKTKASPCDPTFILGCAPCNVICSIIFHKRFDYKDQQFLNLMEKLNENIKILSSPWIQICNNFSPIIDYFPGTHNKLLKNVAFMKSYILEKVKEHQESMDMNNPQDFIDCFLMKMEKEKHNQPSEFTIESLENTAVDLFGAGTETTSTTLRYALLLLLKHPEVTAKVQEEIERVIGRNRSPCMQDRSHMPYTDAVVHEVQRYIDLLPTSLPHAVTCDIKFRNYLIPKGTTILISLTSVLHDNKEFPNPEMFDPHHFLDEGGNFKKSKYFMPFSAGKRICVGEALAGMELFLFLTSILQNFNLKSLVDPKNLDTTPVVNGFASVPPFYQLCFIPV
Method in brief: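 Fluorescence readout of CYP2C9 activity (SF9-expressed human enzyme) at 0.75 h. The primary screen used 10 uM in duplicate, with concentration-response follow-up for actives; acetonitrile was the negative control.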

[17] = target: human CYP2C8, CYP2C8 (gene 1558) (UniProt P10632); assay: NVS_ADME_hCYP2C8: NovaScreen (NVS) CYP450-related Enzyme Activity (ADME) Assay for human CYP2C8 (AID 2283104)
Chain of human CYP2C8, CYP2C8 (gene 1558) (P10632 whole entry, looked up): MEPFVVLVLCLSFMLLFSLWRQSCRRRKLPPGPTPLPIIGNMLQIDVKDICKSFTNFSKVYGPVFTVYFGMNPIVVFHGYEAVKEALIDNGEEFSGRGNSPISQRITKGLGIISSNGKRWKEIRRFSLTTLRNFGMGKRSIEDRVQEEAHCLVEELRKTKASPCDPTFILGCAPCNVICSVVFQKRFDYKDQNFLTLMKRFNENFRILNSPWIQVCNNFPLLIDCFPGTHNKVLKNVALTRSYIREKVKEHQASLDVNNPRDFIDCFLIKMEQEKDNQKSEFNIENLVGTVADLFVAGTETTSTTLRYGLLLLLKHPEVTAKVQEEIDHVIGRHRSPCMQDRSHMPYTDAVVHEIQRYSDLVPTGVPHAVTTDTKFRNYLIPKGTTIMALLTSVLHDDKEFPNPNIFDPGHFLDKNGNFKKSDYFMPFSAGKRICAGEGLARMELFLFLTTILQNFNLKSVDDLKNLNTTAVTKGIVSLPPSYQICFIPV
Method in brief: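 Recombinant human CYP2C8 with fluorogenic substrate, 0.5 h, fluorescence intensity; signal loss fitted versus acetonitrile. Screened in duplicate at 10 uM, then actives run in concentration-response up to 20 uM.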

[18] = target: Cytochrome P450 3A4 (Homo sapiens) (UniProt P08684); assay: NVS_ADME_hCYP3A4: NovaScreen (NVS) CYP450-related Enzyme Activity (ADME) Assay for human CYP3A4 (AID 2283110; active = hit-call score of the fitted dose curve at least 0.9, where 1 is the maximum)
Method in brief: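 Compounds were first screened in duplicate at 10 uM against recombinant CYP3A4 produced in insect cells, then actives were run in concentration series. Enzyme activity was measured by fluorescence after 0.33 hour, with acetonitrile as baseline.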

Measured: AC50

Chain of E-selectin (Homo sapiens) (P16581 whole entry, looked up): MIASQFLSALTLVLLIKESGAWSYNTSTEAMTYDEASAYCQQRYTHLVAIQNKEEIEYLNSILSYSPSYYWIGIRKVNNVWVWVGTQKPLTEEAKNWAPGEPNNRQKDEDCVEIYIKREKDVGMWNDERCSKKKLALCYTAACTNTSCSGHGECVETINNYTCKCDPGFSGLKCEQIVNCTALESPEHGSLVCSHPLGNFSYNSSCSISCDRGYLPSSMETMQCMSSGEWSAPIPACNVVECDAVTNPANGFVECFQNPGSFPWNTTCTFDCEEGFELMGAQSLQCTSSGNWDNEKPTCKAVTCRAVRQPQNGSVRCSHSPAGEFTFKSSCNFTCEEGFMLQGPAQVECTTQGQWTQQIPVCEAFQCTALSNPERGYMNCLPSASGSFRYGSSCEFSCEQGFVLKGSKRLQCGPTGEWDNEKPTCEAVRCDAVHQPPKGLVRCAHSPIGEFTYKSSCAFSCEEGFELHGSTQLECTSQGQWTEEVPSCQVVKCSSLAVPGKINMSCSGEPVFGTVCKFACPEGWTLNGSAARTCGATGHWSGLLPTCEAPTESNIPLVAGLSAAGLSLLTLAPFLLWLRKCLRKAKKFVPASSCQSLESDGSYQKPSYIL

COP(=S)(OC)Oc1nc(Cl)c(Cl)cc1Cl
active: [1] 32 µM | [4] 20 µM | [9] 10000 nM
inactive: [2] | [3] | [5] | [6] | [7] | [8] | [10]

CCCC1COC(Cn2cncn2)(c2ccc(Cl)cc2Cl)O1 (stereo not drawn)
inactive: [1] | [2] | [3] | [5] | [12] | [14]
active: [4] 20.7 µM | [11] 2.04 µM | [6] 7.82 µM | [13] 2.78 µM | [8] 2.15 µM | [15] 13.9 µM | [16] 1.65 µM and 4.57 µM | [9] 721 nM

O=C(Nc1ccccc1)Nc1ccnc(Cl)c1
active: [1] 14.2 µM | [3] 20 µM | [4] 33.5 µM | [6] 9.34 µM | [14] 2.15 µM | [16] 2.46 µM
inactive: [2] | [5] | [11] | [10]

COC(=O)N(OC)c1ccccc1COc1ccn(-c2ccc(Cl)cc2)n1
active: [1] 3.97 µM | [2] 222 nM | [3] 2.92 µM | [4] 3.97 µM | [5] 8.48 µM | [6] 1.87 µM | [7] 0.912 µM | [8] 0.784 µM | [16] 1.26 µM | [9] 720 nM
inactive: [11] | [17]

N#CC(CCc1ccc(Cl)cc1)(Cn1cncn1)c1ccccc1 (stereo not drawn)
inactive: [1] | [2] | [3] | [5] | [11] | [6]
active: [4] 8.6 µM | [13] 0.429 µM | [8] 0.428 µM | [16] 1.14 µM | [18] 4.35 µM | [9] 191 nM

COc1nc(C)nc(NC(=O)NS(=O)(=O)c2ccccc2Cl)n1
inactive: [1] | [2] | [3] | [4] | [5] | [15]

CC1=C(C(=O)Nc2ccccc2)SCCO1
active: [7] 6.47 µM
inactive: [1] | [2] | [3] | [4] | [5] | [10]

CCCN(CCC)c1c([N+](=O)[O-])cc(S(N)(=O)=O)cc1[N+](=O)[O-]
active: [1] 33.1 µM and 31.4 µM and 30 µM | [2] 30.7 µM [middle of 4 runs] | [3] 39.7 µM [middle of 4 runs] | [4] 30.2 µM [middle of 4 runs] | [5] 32.3 µM [middle of 4 runs] | [8] 2.71 µM | [17] 4.89 µM | [9] 1.34 µM [middle of 4 runs]
inactive: [13] | [18]

CCOC(=O)CC(SP(=S)(OC)OC)C(=O)OCC (stereo not drawn)
active: [12] 1.98 µM | [6] 2.87 µM | [13] 0.899 µM | [7] 0.837 µM | [8] 0.459 µM | [14] 0.369 µM | [15] 4.68 µM | [16] 0.752 µM | [9] 32 nM
inactive: [1] | [2] | [3] | [4] | [5] | [11] | [17]

CON(C)C(=O)Nc1ccc(Cl)c(Cl)c1
inactive: [1] | [2] | [3] | [4] | [5] | [11] | [10]
active: [6] 3.72 µM

CC1COC(Cn2cncn2)(c2ccc(Oc3ccc(Cl)cc3)cc2Cl)O1 (stereo not drawn)
active: [1] 13.1 µM | [2] 33200 nM | [3] 15.8 µM | [4] 14.7 µM | [5] 29.6 µM | [11] 0.706 µM | [6] 1.63 µM | [13] 1.71 µM | [8] 1.07 µM | [17] 2.74 µM | [14] 0.438 µM | [16] 1.34 µM | [9] 25.8 nM
